What all share (parameters): scale not given: direction of the effect not stated beside the values
Assay [1] deals with Protein translocase subunit SecA (Escherichia coli (strain K12)) (UniProt P10408). The experiment in a line: Assay to Identify E. coli SecA ATPase Inhibitors. In kind it is functional. The conditions noted are these: 30 µM.
Assay [2] deals with T1, Ubiquitin-activating enzyme e1, putative (Leishmania donovani (strain BPK282A1)) (UniProt E9BSI1).
T1 sequence (whole entry): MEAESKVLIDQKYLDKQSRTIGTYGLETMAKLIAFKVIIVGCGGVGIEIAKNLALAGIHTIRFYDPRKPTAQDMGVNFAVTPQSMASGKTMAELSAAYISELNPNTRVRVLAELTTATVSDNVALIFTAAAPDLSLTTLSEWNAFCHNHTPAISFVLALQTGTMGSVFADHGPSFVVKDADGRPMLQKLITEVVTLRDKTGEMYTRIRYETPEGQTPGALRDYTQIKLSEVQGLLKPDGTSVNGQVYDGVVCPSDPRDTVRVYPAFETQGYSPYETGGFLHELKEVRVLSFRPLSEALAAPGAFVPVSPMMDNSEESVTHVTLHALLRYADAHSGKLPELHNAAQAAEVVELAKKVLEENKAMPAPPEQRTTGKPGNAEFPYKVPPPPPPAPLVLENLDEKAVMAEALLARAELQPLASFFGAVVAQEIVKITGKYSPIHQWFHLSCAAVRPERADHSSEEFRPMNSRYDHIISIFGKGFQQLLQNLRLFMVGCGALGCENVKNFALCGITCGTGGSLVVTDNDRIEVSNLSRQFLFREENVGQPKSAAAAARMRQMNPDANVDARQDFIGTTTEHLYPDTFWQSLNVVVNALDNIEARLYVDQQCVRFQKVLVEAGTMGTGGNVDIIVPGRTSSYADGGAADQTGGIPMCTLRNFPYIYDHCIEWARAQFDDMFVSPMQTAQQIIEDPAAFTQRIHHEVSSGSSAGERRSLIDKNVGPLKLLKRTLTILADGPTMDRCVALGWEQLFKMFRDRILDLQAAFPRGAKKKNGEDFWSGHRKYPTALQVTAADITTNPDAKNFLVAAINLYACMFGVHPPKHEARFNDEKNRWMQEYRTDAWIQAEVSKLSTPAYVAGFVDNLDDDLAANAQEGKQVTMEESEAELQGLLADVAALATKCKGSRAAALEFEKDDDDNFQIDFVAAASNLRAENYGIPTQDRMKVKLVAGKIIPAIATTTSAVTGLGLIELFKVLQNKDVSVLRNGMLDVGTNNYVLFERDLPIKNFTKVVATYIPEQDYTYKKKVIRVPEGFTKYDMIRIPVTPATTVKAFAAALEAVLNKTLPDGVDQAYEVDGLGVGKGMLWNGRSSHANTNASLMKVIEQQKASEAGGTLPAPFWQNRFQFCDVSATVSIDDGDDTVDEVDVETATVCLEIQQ
The experiment in a line: Leishmania donovani Ubiquitin Activating Enzyme (LdE1). Format: functional. The settings on record: 30 µM.

In assay [3] the target is Sialic acid-binding Ig-like lectin 9 (Homo sapiens) (UniProt Q9Y336). Briefly: Hs-Siglec9 ALPHAscreen SOP 20170721. The conditions noted are these: 10 µM. Background: In Alpha technology, singlet oxygen from a donor bead excites a nearby acceptor bead.
In a further assay the test system is Trypanosoma cruzi. The experiment in a line: Trypanosoma cruzi phosphomannomutase and mannose-1-phosphate guanylyltransferase assay. In kind it is functional. The conditions noted are these: 10 µM.
Assay [4] has as its target T2, Arginase-2, mitochondrial (Homo sapiens) (UniProt P78540).
T2 sequence (whole entry): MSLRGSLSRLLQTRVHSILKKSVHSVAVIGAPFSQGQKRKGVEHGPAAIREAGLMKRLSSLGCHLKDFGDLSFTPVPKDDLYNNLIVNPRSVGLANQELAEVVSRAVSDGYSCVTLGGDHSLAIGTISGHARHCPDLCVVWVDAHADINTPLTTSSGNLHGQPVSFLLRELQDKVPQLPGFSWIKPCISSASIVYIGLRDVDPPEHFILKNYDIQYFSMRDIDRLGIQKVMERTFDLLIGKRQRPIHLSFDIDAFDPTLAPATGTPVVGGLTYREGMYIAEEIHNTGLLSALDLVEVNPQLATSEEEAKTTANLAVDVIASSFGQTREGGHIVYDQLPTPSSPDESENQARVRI
The experiment in a line: in vitro enzyme assay to detect the production of urea directly proportional to the activity of Arginase II. Further: in the data most compounds retested in dose-response had high values. In kind it is functional. The conditions noted are these: 33.3 µM.

For assay [5], the target named is T3, Proteasome subunit beta (Trypanosoma cruzi) (UniProt O96673).
T3 sequence (whole entry): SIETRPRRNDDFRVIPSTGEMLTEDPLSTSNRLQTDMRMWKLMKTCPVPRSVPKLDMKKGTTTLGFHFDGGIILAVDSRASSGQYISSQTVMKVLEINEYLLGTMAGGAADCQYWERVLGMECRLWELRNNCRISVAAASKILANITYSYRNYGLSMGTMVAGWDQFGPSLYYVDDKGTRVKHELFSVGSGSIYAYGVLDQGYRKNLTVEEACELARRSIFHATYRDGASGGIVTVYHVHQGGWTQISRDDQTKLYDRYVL
Briefly: Trypanosoma cruzi proteasome chymotrypsin-like activity (TcProtChymo) assay. Further: in the data most compounds retested in dose-response had high values. In kind it is functional. The conditions noted are these: 9.37 µM.

The next assay is filed under the species Homo sapiens. Briefly: To identify inhibition of the IFN signalling (Jak-Stat) pathway via expression of an eGFP reporter gene under the control of an IFN-stimulated response element (ISRE) containing MxA promoter. In kind it is functional. The conditions noted are these: 30 µM.
The target in assay [6] is T4, Tyrosyl-tRNA synthetase, putative (Trypanosoma cruzi (strain CL Brener)) (UniProt Q4DSP6).
T4 sequence (whole entry): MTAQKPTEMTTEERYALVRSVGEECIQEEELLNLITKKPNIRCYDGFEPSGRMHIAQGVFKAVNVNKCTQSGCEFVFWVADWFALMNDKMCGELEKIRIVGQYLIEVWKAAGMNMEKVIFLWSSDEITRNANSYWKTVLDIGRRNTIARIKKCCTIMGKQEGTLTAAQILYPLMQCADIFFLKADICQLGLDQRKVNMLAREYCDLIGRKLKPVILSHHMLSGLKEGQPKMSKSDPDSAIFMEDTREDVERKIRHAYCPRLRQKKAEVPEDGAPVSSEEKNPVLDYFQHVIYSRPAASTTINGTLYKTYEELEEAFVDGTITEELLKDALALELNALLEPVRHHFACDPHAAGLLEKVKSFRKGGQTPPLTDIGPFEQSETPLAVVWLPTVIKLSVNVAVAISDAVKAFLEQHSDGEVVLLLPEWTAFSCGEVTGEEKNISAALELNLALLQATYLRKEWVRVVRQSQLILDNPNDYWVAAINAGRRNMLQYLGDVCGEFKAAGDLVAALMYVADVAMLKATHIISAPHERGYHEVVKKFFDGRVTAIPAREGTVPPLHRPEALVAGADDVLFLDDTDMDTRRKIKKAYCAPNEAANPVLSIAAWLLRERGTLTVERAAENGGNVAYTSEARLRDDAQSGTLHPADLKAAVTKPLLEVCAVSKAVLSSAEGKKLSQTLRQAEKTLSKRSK
The experiment in a line: Trypanosoma cruzi tyrosyl tRNA synthetase (TcYRS) _High Tyrosine SOP. Further: in the data most compounds retested in dose-response had high values. The settings on record: 30 µM. In kind it is functional.

For assay [7], the target named is T4, Tyrosyl-tRNA synthetase, putative (Trypanosoma cruzi (strain CL Brener)). Briefly: Trypanosoma cruzi tyrosyl tRNA synthetase (TcYRS) SOP. In kind it is functional. The settings on record: 30 µM.
For assay [8], the target named is Chromo domain-containing protein 1 (Saccharomyces cerevisiae (strain ATCC 204508 / S288c) (Baker's yeast)) (UniProt P32657). Briefly: ScCHD-1 Enzyme Inhibition Assay. Further: in the data most compounds retested in dose-response had high values. The settings on record: 30 µM. Format: functional.

For some assays here: Measured potencies and affinities stand elsewhere.

Sialic acid-binding Ig-like lectin 9 (Homo sapiens), sequence (Q9Y336 whole entry): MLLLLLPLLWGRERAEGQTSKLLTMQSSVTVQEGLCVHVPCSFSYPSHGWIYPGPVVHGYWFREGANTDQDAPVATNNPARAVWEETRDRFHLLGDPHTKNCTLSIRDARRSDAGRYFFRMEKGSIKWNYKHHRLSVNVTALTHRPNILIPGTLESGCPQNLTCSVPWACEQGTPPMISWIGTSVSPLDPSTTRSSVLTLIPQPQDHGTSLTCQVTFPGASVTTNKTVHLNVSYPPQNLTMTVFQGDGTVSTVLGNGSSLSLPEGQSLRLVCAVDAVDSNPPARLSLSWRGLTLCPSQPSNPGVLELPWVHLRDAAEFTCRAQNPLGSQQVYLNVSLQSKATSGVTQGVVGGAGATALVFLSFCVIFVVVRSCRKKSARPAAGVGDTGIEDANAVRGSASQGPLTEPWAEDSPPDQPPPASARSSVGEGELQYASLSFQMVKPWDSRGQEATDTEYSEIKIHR
Chromo domain-containing protein 1 (Saccharomyces cerevisiae (strain ATCC 204508 / S288c) (Baker's yeast)), sequence (P32657 whole entry, the tested form may be a part): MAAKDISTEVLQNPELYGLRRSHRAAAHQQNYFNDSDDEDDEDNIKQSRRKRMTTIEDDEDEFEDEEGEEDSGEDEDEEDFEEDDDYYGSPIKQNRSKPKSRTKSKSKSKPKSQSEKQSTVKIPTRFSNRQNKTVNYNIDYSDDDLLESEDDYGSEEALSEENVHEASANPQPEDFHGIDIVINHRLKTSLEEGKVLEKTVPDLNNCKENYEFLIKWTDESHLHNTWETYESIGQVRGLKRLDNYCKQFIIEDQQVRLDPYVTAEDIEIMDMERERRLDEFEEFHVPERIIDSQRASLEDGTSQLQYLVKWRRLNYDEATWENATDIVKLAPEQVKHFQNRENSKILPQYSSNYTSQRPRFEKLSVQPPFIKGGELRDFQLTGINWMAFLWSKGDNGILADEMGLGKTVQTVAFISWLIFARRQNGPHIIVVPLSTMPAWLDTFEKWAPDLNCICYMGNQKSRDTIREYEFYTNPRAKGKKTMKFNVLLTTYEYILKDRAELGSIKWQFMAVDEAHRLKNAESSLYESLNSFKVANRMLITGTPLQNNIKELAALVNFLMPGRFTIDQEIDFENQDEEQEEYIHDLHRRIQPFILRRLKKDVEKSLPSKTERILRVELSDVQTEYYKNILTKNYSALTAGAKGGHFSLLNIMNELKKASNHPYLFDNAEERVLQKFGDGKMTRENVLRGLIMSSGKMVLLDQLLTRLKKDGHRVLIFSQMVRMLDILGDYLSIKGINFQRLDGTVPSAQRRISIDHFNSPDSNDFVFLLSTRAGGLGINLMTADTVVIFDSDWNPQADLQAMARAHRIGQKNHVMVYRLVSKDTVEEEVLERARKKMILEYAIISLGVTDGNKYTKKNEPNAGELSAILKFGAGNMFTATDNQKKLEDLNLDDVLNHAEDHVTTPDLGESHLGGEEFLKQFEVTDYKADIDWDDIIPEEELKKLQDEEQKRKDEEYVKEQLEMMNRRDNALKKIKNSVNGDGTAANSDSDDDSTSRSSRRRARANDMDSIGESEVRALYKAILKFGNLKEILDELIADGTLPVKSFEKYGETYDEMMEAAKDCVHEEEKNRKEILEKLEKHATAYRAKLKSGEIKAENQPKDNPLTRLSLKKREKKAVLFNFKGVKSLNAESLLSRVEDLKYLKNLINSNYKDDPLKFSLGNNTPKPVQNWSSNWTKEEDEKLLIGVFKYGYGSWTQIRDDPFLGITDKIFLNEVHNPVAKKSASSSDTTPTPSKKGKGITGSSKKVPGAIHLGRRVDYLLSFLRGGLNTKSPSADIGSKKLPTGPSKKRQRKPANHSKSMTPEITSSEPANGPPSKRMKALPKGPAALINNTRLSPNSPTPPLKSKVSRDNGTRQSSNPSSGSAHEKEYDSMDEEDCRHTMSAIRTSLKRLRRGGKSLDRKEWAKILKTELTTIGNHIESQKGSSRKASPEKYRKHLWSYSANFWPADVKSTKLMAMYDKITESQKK
Protein translocase subunit SecA (Escherichia coli (strain K12)), sequence (P10408 whole entry): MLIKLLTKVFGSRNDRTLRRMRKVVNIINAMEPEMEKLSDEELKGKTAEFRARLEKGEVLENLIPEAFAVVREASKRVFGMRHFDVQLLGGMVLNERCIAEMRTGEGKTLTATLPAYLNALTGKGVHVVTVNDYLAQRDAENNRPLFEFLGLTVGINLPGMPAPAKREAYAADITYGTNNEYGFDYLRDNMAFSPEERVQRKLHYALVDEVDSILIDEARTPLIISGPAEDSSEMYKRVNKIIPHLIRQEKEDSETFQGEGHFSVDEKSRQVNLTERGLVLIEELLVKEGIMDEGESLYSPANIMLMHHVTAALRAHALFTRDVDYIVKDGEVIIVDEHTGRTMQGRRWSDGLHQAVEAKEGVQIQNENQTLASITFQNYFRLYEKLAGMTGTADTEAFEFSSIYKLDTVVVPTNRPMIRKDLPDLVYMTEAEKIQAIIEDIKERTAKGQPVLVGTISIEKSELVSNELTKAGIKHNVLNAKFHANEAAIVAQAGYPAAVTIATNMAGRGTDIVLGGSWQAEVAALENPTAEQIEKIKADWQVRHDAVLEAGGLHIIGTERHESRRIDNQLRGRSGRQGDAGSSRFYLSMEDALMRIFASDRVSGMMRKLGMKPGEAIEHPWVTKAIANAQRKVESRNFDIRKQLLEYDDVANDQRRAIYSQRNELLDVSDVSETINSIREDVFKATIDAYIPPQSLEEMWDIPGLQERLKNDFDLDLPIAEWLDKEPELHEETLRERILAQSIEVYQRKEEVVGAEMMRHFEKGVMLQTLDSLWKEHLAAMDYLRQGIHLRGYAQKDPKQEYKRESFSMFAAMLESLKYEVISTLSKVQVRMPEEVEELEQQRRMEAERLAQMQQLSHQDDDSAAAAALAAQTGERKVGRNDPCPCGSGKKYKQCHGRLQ

On to `O=C(NCc1cc[nH]n1)N(CCCO)C1CCc2ccccc21` (stereo not given), for which the Percent Effect was -1.28% in assay [1]; 8% in assay [2]; -0.45% in [3]; 0% with Trypanosoma cruzi; -1.77% in [4]; 2.29% in assay [5]. For the same compound, the Percent Effect in the assay filed under Homo sapiens was 1.81%; in assay [6] it was 3.68%; in assay [7] it was 2.56%; in assay [8] it was -7.56%.

Regarding `CCc1nc(CN(C)C2CCN(CCS(C)(=O)=O)C2)no1` (stereo not given), the Percent Effect in [1] was -1.27%; in assay [2] it was 18.7%; in [3], -4.89%; in the assay on Trypanosoma cruzi, 0%; in assay [4], -1.77%; in assay [5], 16.9%. In addition, the Percent Effect in the assay filed under Homo sapiens is 4.92%; in assay [6], 5.79%; in assay [7] it was 17.9%; in [8] it was -5.25%.

Regarding `O=C(c1ccco1)N1C[C@H]2CCCN(CC3CCOCC3)[C@H]2C1`, the Percent Effect in assay [1] is -3.2%; in assay [2] it was 6.49%; in assay [3], -2.43%; with Trypanosoma cruzi it was -4.77%; in [4], -1.62%; in assay [5], 11.9%. Also, the Percent Effect in the assay filed under Homo sapiens is 1.5%; in assay [6] it was 4.74%; in assay [7] it was 15.4%; in [8], -2.11%.

For the compound `Cc1ccc(NC(=O)C2CSCN2C(=O)c2cnccn2)c(C)c1` (stereo not given), the Percent Effect is -4.93% in assay [1]; 7.69% in assay [2]; -2.1% in [3]; -4.6% in the assay on Trypanosoma cruzi; 6.15% in assay [4]; 1.11% in [5]. Besides, the Percent Effect in the assay listed under Homo sapiens was 26.2%; in assay [6], 3.35%; in [7], 10.8%; in assay [8], -1.89%.

As to `CN(Cc1ccc2c(c1)OCCO2)C(=O)Cn1cccnc1=O`, the Percent Effect in assay [1] was -4.28%; in assay [2] it was 10.7%; in assay [3], -2.28%; in the assay on Trypanosoma cruzi, 3.41%; in assay [4] it was 1.33%; in assay [5], 16%. The Percent Effect is 6.87% in the assay filed under Homo sapiens, 6.84% in assay [6], 12.8% in assay [7] and -8.2% in assay [8].

As for `CNc1cccc(C2CCCN(C(C)=O)C2)n1` (stereo not given), the Percent Effect in assay [1] is 1.36%; in assay [2], 6.67%; in [3], -7.25%; in the assay on Trypanosoma cruzi, -6.71%; in [4], 3.98%; in [5], 14.1%. Also, the Percent Effect in the assay filed under Homo sapiens is 17.4%; in assay [6] it was 1.06%; in assay [7], 5%; in assay [8], -14.4%.

As for `O=C1NCC2(CCCN(Cc3ccc(Cl)s3)C2)Oc2ccccc21` (stereo not given), the Percent Effect in [1] is -1.75%; in [2] it was 20%; in assay [3], 4.75%; with Trypanosoma cruzi, 1.18%; in assay [4], -1.33%; in assay [5] it was 10.3%. Moreover, the Percent Effect in the assay listed under Homo sapiens is 12.7%; in assay [6], 4.23%; in assay [7], 20%; in assay [8] it was -28.8%.

For the compound `CCNc1cc2c(nn1)CCN(C(=O)c1ccc(CNC(C)=O)o1)C2`, the Percent Effect was -4.81% in [1]; 8% in assay [2]; 4.09% in assay [3]; -1.81% in the assay on Trypanosoma cruzi; 3.99% in assay [4]; 6.36% in [5]. Further, the Percent Effect was 5.79% in the assay filed under Homo sapiens, 3.68% in assay [6], 15.4% in assay [7] and -12.3% in assay [8].

As to `O=C(NCC1CC1)C1CCC2(CCN(C(=O)c3ccccn3)CC2)O1` (stereo not given), the Percent Effect in assay [1] was -3.07%; in [2] it was 1.3%; in assay [3], -0.0517%; with Trypanosoma cruzi, -2.44%; in assay [4], 2.74%; in assay [5], -2.66%. Also, the Percent Effect in the assay filed under Homo sapiens is 9.93%; in [6], -4.83%; in [7] it was -10%; in [8], -4.71%.

Regarding `Cn1cnc2c1CCN(Cc1csc(-c3ccsc3)n1)C2`, the Percent Effect in [1] was -0.725%; in assay [2], 0%; in [3], -11.7%; with Trypanosoma cruzi, -1.41%; in [4], 3.69%; in assay [5], 13.2%. Moreover, the Percent Effect in the assay filed under Homo sapiens amounted to 27.3%; in [6], 11%; in assay [7], 13.2%; in assay [8], 25%.

Consider `Cc1nc(CN2CCCC(CCc3ccc(F)cc3F)C2)c[nH]1` (stereo not given), for which the Percent Effect in assay [1] was -4.78%; in [2], -2.7%; in [3], 37.1%; in the assay with Trypanosoma cruzi, 4.75%; in assay [4], 1.05%; in assay [5], 3.94%. For the same compound, the Percent Effect in the assay listed under Homo sapiens was -3.62%; in assay [6] it was 2.66%; in assay [7] it was 7.32%; in assay [8], -1.62%.

(Values after ChEMBL document CHEMBL3988442, “University of Dundee, Small-Polar-MMV Screening Library” (2021).)
